# Test results from PubChem BioAssay AID720617 (Broad Institute, 2013).
# Inconclusive results are not listed. Active and inactive are the calls of the source.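 How the source made its calls: active means active at all three treatment times, each with half-maximal potency within twice the top valid dose, signal falling; inconclusive means treatment times disagree on the call; inactive means inactive at all three times, including opposite responses.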
# Test: viability loss in CCRF-CEM T-lymphoblasts – cell-based, Alamar Blue fluorescence, several timepoints, dry powder, mechanism study for HRAS target identification, late-stage follow-up (AID 720617)
# Conditions: activity change: measured here: 8 h treatment viability, at 35 µM, stronger effect = lower value
Compound,activity change [%],outcome
CCC(=O)N(c1ccc(OC)c(Cl)c1)C(C(=O)NCCc1ccccc1)c1cccs1 (centres undefined),6.85,inactive
Cc1onc(C(=O)N2CCN(C(c3ccncc3)c3ccncc3)CC2)c1[N+](=O)[O-],-0.515,inactive
